Records with an inconclusive call do not appear. The source made the active and inactive calls. Unless noted, calls follow the shape of the dose curve; as a rule, active = well fitted curve in the direction sought with a large enough effect in the repeat runs; inconclusive = weak or mixed curves; inactive = no such curve, though single readings can be large; an effect the other way counts as inactive or inconclusive.
Tests used:
[1] = qHTS assay to identify small molecule antagonists of the glucocorticoid receptor (GR) signaling pathway - cell viability counter screen (AID 720693); also: nearly all actives have a fitted effect of over 55% in size
[2] = qHTS assay for identifying genotoxic compounds that show differential cytotoxicity against isogenic chicken DT40 cell lines with known DNA damage response pathways - wild type cell line (AID 743012); also: nearly all actives have a fitted effect of over 60% in size; also: potency is read from the fitted curve at half-maximal effect
How it was run: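 Wild-type DT40 cells (300/well) exposed to compounds for 40 hours at 37 C/5% CO2. Viability read by CellTiter-Glo luminescence after 30 min at room temperature.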

[3] = qHTS assay for identifying genotoxic compounds that show differential cytotoxicity against isogenic chicken DT40 cell lines with known DNA damage response pathways - Rad54/Ku70 mutant cell line (AID 743015); also: nearly all actives have a fitted effect of over 60% in size; also: potency is read from the fitted curve at half-maximal effect
[4] = qHTS assay to identify small molecule antagonists of the androgen receptor (AR) signaling pathway using the MDA cell line - cell viability counter screen (AID 743041; also: nearly all actives have a fitted effect of over 45% in size)
How it was run: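 Same-well cytotoxicity was assessed by CellTiter-Fluor in MDA-kb2 AR-luc cells after 16 h of compound treatment under R1881 agonism.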

[5] = qHTS assay to identify small molecule antagonists of the thyroid receptor (TR) signaling pathway - cell viability counter screen (AID 743064); also: nearly all actives have a fitted effect of over 50% in size
How it was run: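 Same-well viability check: GH3.TRE-Luc cells stimulated with 1 nM T3 alongside test compound for 23.5 h, followed by CellTiter-Fluor fluorescence.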

[6] = qHTS assay to identify small molecule antagonists of the thyroid receptor (TR) signaling pathway (AID 743065); also: series mostly up to about 70 µM; nearly all actives have a fitted effect of over 55% in size
How it was run: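 GH3.TRE-Luc rat pituitary cells (two TREs driving luciferase) were dosed with compound, then stimulated with 1 nM T3 (final) for 23.5 h at 37 C. ONE-Glo luminescence was the read-out, with CellTiter-Fluor fluorescence as the cytotoxicity counter-screen.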

[7] = test system: thyroid hormone receptor (rat, GH3 cells); assay: qHTS assay to identify small molecule agonists of the thyroid receptor (TR) signaling pathway (AID 743066; calls by dose curve)
[8] = molecular target: Estrogen receptor (Homo sapiens) (UniProt P03372); assay: qHTS assay to identify small molecule antagonists of the estrogen receptor alpha (ER-alpha) signaling pathway (AID 743069; active = well fitted curve in the direction sought with a large enough effect in the signal ratio in the repeat runs, not every such curve was filed as active; the % refers to the signal ratio)
How it was run: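 Reporter cells (ER-alpha-bla, HEK293 background) are conditioned overnight in stripped-serum medium (2% charcoal-stripped FBS). Compound and 17beta-estradiol exposure runs 18 hr at 37C, 5% CO2.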

[9] = qHTS assay to identify small molecule antagonists of the estrogen receptor alpha (ER-alpha) signaling pathway - cell viability counter screen (AID 743074; calls by dose curve;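 also: HEK293 cells carrying ER-alpha-UAS-bla reporter stimulated with 17beta-estradiol; nearly all actives have a fitted effect of over 45% in size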)
[10] = molecular target: Estrogen receptor (Homo sapiens) (UniProt P03372); assay: qHTS assay to identify small molecule agonists of the estrogen receptor alpha (ER-alpha) signaling pathway (AID 743075; calls by dose curve;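 also: HEK293 GripTite cells with ER-alpha and UAS-driven beta-lactamase reporter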)
[11] = molecular target: Estrogen receptor (Homo sapiens) (UniProt P03372); assay: qHTS assay to identify small molecule agonists of the estrogen receptor alpha (ER-alpha) signaling pathway using the BG1 cell line (AID 743079); also: nearly all actives have a fitted effect of over 20% in size
Aromatase (Homo sapiens) = Aromatase (Homo sapiens) (UniProt P11511); assay: qHTS assay to identify aromatase inhibitors (AID 743083); also: series mostly up to about 70 µM; nearly all actives have a fitted effect of over 55% in size
[12] = qHTS assay for identifying genotoxic compounds that show differential cytotoxicity against isogenic chicken DT40 cell lines with known DNA damage response pathways - Rev3 mutant cell line (AID 743014); also: nearly all actives have a fitted effect of over 55% in size; also: potency is read from the fitted curve at half-maximal effect
[13] = qHTS assay to identify small molecule antagonists of the androgen receptor (AR) signaling pathway - cell viability counter screen (AID 743033; also: nearly all actives have a fitted effect of over 45% in size)
[14] = qHTS assay to identify small molecule antagonists of the estrogen receptor alpha (ER-alpha) signaling pathway using the BG1 cell line (AID 743080; calls by dose curve;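 also: BG1 cells stimulated with 17beta-estradiol alongside compound; series mostly up to about 70 µM; nearly all actives have a fitted effect of over 25% in size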)
How it was run: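 Readout is ONE-Glo luminescence, taken 30 min at room temperature after reagent addition, preceded by a CellTiter-Fluor viability read; BG1-Luc-4E2 cells had received compound and 17beta-estradiol for 21.5 h at 37 C.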

[15] = qHTS assay to identify small molecule antagonists of the estrogen receptor alpha (ER-alpha) signaling pathway using the BG1 cell line - cell viability counter screen (AID 743081);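 also: compound given together with 17beta-estradiol as the ER stimulus; series mostly up to about 70 µM; nearly all actives have a fitted effect of over 45% in size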
[16] = molecular target: Androgen receptor (Homo sapiens) (UniProt P10275); assay: qHTS assay to identify small molecule antagonists of the androgen receptor (AR) signaling pathway (AID 743035; active = well fitted inhibition curve with a large enough effect in the signal ratio in the repeat runs, not every such curve was filed as active; the % refers to the signal ratio)
How it was run: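 HEK293 cells stably carrying UAS-beta-lactamase reporter, 2,000/well, given compounds plus R1881 agonist and incubated 16 h at 37C. LiveBLAzer B/G FRET substrate then added for 2 h at room temperature before fluorescence reading.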

[17] = molecular target: Androgen receptor (Homo sapiens) (UniProt P10275); assay: qHTS assay to identify small molecule agonists of the androgen receptor (AR) signaling pathway (AID 743036; active = well fitted activation curve with a large enough effect in the signal ratio in the repeat runs, with a control signal flat, not every such curve was filed as active; the % refers to the signal ratio)
How it was run: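 Agonist activity was scored by beta-lactamase reporter fluorescence in stably transfected HEK293 cells exposed to compounds for 16 h at 37C and 5% CO2. Substrate loading took 2 h at room temperature.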

[18] = molecular target: Androgen receptor (Homo sapiens) (UniProt P10275); assay: qHTS assay to identify small molecule agonists of the androgen receptor (AR) signaling pathway using the MDA cell line (AID 743040; also: nearly all actives have a fitted effect of over 20% in size)
How it was run: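 Human breast carcinoma MDA-kb2 reporter cells (MMTV-luc, AR/GR elements) were treated for 16 h at 37C in 0% CO2 following a 5 h settling period. Signal was quantified by ONE-Glo luminescence.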

[19] = molecular target: Androgen receptor (Homo sapiens) (UniProt P10275); assay: qHTS assay to identify small molecule antagonists of the androgen receptor (AR) signaling pathway using the MDA cell line (AID 743042; also: nearly all actives have a fitted effect of over 55% in size)
How it was run: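 MDA-kb2 breast carcinoma cells carrying MMTV-luciferase (AR/GR responsive) were co-treated with compounds and the agonist R1881 for 16 h at 37C. Inhibition read as ONE-Glo luminescence; CellTiter-Fluor fluorescence measured in parallel for cytotoxicity.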

Measured: Potency

Aromatase (Homo sapiens), sequence (P11511 whole entry, looked up): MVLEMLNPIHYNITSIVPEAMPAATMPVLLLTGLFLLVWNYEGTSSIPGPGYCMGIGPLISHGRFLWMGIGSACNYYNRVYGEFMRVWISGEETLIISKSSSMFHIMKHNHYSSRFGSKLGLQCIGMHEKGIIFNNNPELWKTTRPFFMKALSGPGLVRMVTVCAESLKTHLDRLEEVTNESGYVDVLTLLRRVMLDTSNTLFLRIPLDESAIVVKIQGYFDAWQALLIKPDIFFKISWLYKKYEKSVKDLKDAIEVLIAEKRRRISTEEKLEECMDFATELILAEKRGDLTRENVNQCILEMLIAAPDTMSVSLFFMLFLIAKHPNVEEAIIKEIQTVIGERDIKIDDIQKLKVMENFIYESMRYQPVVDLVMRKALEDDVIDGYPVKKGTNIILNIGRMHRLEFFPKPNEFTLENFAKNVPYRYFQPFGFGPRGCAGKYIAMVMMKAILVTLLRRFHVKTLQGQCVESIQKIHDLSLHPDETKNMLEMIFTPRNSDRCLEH
Estrogen receptor (Homo sapiens), sequence (P03372 whole entry, looked up): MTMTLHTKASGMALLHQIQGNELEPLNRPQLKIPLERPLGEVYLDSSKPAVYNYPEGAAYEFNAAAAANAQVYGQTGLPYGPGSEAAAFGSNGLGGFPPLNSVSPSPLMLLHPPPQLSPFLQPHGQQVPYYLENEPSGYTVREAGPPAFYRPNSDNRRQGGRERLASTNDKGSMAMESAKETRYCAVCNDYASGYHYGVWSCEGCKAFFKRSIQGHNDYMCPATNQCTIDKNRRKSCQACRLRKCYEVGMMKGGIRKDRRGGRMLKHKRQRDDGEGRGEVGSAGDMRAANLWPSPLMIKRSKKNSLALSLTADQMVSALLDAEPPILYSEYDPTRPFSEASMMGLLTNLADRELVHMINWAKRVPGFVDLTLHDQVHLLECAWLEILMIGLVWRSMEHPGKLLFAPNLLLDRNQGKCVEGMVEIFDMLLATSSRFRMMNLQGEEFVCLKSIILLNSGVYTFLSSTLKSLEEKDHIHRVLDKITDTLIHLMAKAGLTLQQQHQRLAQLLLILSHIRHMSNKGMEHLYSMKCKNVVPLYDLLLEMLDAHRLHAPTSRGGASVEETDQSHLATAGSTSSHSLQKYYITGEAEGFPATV
Androgen receptor (Homo sapiens), sequence (P10275 whole entry, looked up): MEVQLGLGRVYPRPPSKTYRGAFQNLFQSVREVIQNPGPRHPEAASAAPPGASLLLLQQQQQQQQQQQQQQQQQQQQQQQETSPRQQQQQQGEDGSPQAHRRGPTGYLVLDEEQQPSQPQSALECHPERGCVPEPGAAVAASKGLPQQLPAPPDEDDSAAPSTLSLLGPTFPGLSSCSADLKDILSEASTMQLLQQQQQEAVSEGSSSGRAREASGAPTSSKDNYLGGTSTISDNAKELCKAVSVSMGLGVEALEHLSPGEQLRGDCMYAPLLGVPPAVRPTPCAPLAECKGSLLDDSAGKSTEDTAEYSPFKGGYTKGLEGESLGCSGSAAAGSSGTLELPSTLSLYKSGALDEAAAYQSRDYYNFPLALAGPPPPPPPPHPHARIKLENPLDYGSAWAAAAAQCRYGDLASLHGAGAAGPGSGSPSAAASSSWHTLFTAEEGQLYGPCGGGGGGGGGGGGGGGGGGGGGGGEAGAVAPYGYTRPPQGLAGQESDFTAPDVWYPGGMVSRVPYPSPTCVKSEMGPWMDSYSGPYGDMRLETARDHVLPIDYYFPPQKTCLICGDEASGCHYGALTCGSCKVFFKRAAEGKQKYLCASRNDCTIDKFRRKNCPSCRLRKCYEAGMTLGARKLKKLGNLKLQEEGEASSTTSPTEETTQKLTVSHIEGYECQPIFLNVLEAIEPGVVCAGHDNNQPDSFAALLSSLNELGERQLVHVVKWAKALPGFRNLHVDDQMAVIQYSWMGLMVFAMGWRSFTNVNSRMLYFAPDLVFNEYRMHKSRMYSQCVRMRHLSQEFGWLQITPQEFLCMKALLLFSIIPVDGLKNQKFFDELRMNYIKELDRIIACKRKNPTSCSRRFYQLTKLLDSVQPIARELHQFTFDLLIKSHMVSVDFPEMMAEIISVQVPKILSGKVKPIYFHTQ

Nc1nc2c(ncn2COC(CO)CO)c(=O)[nH]1
active: [2] 2.85 µM | [3] 8.04 µM
inactive: [1] | [4] | [5] | [6] | [7] | [8] | [9] | [10] | [11] | Aromatase (Homo sapiens)

COc1ccccc1OCC(O)CN1CCN(CC(=O)Nc2c(C)cccc2C)CC1 (stereo not given)
not listed: [2] | [16] | [17] | [18] | [19]
inactive: all other assays above

CCO/C([O-])=N/c1c[n+](N2CCOCC2)no1
not listed: [12] | [13] | [16] | [17] | [18] | [19]
inactive: all other assays above

O=[N+]([O-])c1ccc(F)cc1F
not listed: [2] | [16] | [17] | [18] | [19]
inactive: all other assays above

CCn1ccnc1CC1COc2ccccc2O1 (stereo not given)
not listed: [2]
inactive: all other assays above

O=C1CCCN1C1CCCCC1
not listed: [2] | [16] | [17] | [18] | [19]
inactive: all other assays above

NS(=O)(=O)c1ccc(C(=O)O)cc1
not listed: [12]
inactive: all other assays above

C=C1CC[C@H]2C[C@@H]1C2(C)C
not listed: [3] | [12] | [13] | [16] | [17] | [18] | [19]
inactive: all other assays above

Cc1c(NC(C)C)c(=O)n(-c2ccccc2)n1C
not listed: [6] | [9] | [12] | [16] | [17] | [18] | [19]
inactive: all other assays above

CC(C)NCC(O)c1ccc(NS(C)(=O)=O)cc1 (stereo not given)
inactive: [1] | [12] | [3] | [13] | [4] | [5] | [6] | [7] | [9] | [15]

CCOC(=O)c1cccc(N)c1
not listed: [2] | [11] | [14] | [16] | [17] | [18] | [19]
inactive: all other assays above

O=c1cc(CO)occ1O
not listed: [2] | [16] | [17] | [18] | [19]
inactive: all other assays above

O=C1CCCCCCCCCCCN1
not listed: [2] | [16] | [17] | [18] | [19]
inactive: all other assays above

O=C(O)CNC(=O)c1ccc([N+](=O)[O-])cc1
inactive: [1] | [2] | [12] | [13] | [4] | [5] | [6] | [7] | [9] | [15] | Aromatase (Homo sapiens)

O=C1NC(=O)[C@@]2(CCOc3ccc(F)cc32)N1
inactive: [1] | [2] | [3] | [4] | [8] | [9] | [10] | [11] | [14] | [15] | Aromatase (Homo sapiens)

O=C[C@H](O)[C@@H](O)[C@H](O)[C@H](O)CO
not listed: [2] | [16] | [17] | [18] | [19]
inactive: all other assays above

CCOc1ccc(C(=O)OCCN(CC)CC)cc1
active: [12] 21.1 µM | [3] 26.6 µM
not listed: [2] | [8] | [10] | [11] | [14]
inactive: all other assays above
